Source: PubChem BioAssay (Tox21)
Records with an inconclusive call do not appear. Calls of active or inactive are those of the source. Unless noted, calls follow the shape of the dose curve; as a rule, active = well fitted curve in the direction sought with a large enough effect in the repeat runs; inconclusive = weak or mixed curves; inactive = no such curve, though single readings can be large; an effect the other way counts as inactive or inconclusive.

Key:
[1] = qHTS assay to identify small molecule agonists of the peroxisome proliferator-activated receptor delta (PPARd) signaling pathway - cell viability counter screen (AID 743211); also: nearly all actives have a fitted effect of over 55% in size
How it was run: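 PPARd-bla HEK293H cells (3000/well) were pre-incubated 5 h at 37 C, then exposed to compound for 17 h at 37 C. After 2 h with LiveBLAzer substrate, CellTiter-Glo was added to the same wells; luminescence read after 30 min at room temperature.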

[2] = biological target: Peroxisome proliferator-activated receptor delta (Homo sapiens) (UniProt Q03181); test: qHTS assay to identify small molecule agonists of the peroxisome proliferator-activated receptor delta (PPARd) signaling pathway (AID 743212; calls by dose curve)
Peroxisome proliferator-activated receptor delta (Homo sapiens), sequence (Q03181 whole entry, looked up): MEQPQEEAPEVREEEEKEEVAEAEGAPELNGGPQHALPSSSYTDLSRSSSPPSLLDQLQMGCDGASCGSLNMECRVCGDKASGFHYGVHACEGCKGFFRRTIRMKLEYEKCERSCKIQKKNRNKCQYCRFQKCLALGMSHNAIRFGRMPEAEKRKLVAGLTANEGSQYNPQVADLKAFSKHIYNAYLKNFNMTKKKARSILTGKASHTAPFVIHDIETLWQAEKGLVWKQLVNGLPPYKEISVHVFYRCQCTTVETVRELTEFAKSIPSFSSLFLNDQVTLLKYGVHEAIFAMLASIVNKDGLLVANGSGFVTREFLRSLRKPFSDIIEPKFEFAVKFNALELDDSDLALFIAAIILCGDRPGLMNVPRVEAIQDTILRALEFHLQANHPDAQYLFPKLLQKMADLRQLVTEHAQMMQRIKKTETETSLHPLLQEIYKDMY
How it was run: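 GeneBLAzer PPARd UAS-bla HEK293H cells (beta-lactamase reporter under UAS control), plated and rested 5 h at 37 C, then exposed to compounds in DMSO at 37 C; LiveBLAzer B/G FRET substrate added, 2 h room temperature, fluorescence read.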

[3] = qHTS assay to identify small molecule antagonists of the peroxisome proliferator-activated receptor delta (PPARd) signaling pathway - cell viability counter screen (AID 743213); also: nearly all actives have a fitted effect of over 50% in size
How it was run: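 Agonist-stimulated (L165041, 300 nM final) HEK293H PPARd UAS-bla cells are exposed to compounds for 17 h at 37 C, and ATP-based luminescence (CellTiter-Glo) from the same wells reports cytotoxicity.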

[4] = biological target: Bile acid receptor (Homo sapiens) (UniProt Q96RI1); test: qHTS assay to identify small molecule antagonists of the farnesoid-X-receptor (FXR) signaling pathway (AID 743217; active = well fitted inhibition curve with a large enough effect in the signal ratio in the repeat runs, not every such curve was filed as active; the % refers to the signal ratio)
Bile acid receptor (Homo sapiens), sequence (Q96RI1 whole entry, looked up): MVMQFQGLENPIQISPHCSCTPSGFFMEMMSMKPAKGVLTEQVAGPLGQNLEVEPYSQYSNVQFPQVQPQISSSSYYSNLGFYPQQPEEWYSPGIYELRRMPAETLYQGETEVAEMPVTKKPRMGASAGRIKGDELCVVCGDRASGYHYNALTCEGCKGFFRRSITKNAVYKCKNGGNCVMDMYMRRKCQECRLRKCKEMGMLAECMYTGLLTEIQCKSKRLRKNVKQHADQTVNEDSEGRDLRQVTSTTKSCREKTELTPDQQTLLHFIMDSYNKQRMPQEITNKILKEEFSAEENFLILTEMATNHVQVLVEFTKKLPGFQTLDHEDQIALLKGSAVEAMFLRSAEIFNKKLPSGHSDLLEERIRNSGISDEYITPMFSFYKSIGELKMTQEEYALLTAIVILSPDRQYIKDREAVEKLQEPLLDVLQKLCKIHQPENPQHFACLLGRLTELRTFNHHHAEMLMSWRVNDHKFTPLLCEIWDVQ
How it was run: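 FXR-UAS-bla HEK 293T cells (beta-lactamase reporter) given compound plus chenodeoxycholic acid (50 uM final), 16 h at 37C. LiveBLAzer B/G FRET substrate added for 2 h at room temperature; fluorescence read.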

[5] = qHTS assay to identify small molecule agonists of the farnesoid-X-receptor (FXR) signaling pathway - cell viability counter screen (AID 743218); also: nearly all actives have a fitted effect of over 45% in size
How it was run: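 FXR-UAS-bla HEK 293T cells exposed to compounds for 16 h at 37C. Cytotoxicity read in the same wells by CellTiter-Glo luminescence after 30 min at room temperature, following the beta-lactamase FRET read.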

[6] = biological target: Bile acid receptor (Homo sapiens) (UniProt Q96RI1); test: qHTS assay to identify small molecule agonists of the farnesoid-X-receptor (FXR) signaling pathway (AID 743220; active = well fitted activation curve with a large enough effect in the signal ratio in the repeat runs, not every such curve was filed as active; the % refers to the signal ratio)
How it was run: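 Beta-lactamase reporter under UAS control in GeneBLAzer FXR HEK 293T cells (5000/well) measured with LiveBLAzer FRET substrate after 2 h at room temperature. Compound exposure lasted 16 h at 37C.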

[7] = biological target: Vitamin D3 receptor (Homo sapiens) (UniProt P11473); test: qHTS assay to identify small molecule agonists of the vitamin D receptor (VDR) signaling pathway (AID 743222; calls by dose curve)
Vitamin D3 receptor (Homo sapiens), sequence (P11473 whole entry, looked up): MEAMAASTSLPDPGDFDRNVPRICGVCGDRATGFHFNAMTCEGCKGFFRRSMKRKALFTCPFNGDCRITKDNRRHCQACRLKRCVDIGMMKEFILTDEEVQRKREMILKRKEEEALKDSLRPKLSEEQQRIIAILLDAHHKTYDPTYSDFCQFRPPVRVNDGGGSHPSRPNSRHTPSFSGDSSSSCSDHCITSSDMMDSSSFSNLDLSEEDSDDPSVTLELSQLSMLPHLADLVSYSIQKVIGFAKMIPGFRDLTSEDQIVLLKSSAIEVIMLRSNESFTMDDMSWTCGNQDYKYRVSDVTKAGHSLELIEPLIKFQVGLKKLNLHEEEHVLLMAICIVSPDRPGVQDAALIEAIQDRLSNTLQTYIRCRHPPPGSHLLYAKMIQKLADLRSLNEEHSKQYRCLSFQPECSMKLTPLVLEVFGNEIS
How it was run: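 VDR-bla cells plated 4 h at 37 C, then exposed to compounds for 16 h at 37 C. Beta-lactamase reporter activity measured by fluorescence after 2 h room-temperature loading with LiveBLAzer B/G FRET substrate.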

[8] = qHTS assay to identify small molecule antagonists of the farnesoid-X-receptor (FXR) signaling pathway - cell viability counter screen (AID 743221; active = well fitted cell-killing curve with a large enough effect in the repeat runs, not every such curve was filed as active; also: nearly all actives have a fitted effect of over 50% in size)
How it was run: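 GeneBLAzer FXR-UAS-bla HEK 293T cells, compound plus chenodeoxycholic acid (50 uM final), 16 h at 37 C. CellTiter-Glo added to the same wells after the beta-lactamase read; luminescence read after 30 min at room temperature as viability.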

[9] = biological target: Peroxisome proliferator-activated receptor delta (Homo sapiens) (UniProt Q03181); test: qHTS assay to identify small molecule antagonists of the peroxisome proliferator-activated receptor delta (PPARd) signaling pathway (AID 743215; active = well fitted inhibition curve with a large enough effect in the signal ratio in the repeat runs, not every such curve was filed as active; the % refers to the signal ratio; also: series mostly up to about 62 µM)
How it was run: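 PPARd-bla HEK293H cells (UAS-bla reporter) preincubated 5 h, then given compound plus 300 nM final L165041 agonist for 17 h at 37 C. Beta-lactamase activity read by LiveBLAzer B/G FRET substrate fluorescence after 2 h at room temperature.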

[10] = biological target: Vitamin D3 receptor (Homo sapiens) (UniProt P11473); test: qHTS assay to identify small molecule antagonists of the vitamin D receptor (VDR) signaling pathway (AID 743223; active = well fitted inhibition curve with a large enough effect in the signal ratio in the repeat runs, not every such curve was filed as active; the % refers to the signal ratio)
How it was run: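 VDR-bla cells were treated with compound plus 3 nM final 1alpha,25-dihydroxyvitamin D3 for 16 h at 37C. Beta-lactamase reporter read by B/G FRET substrate fluorescence after 2 h at room temperature. qHTS format.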

Measured: Potency

CC(C)(C)NCC(O)COc1ccc(NC(=O)NC2CCCCC2)cc1 (stereo not given)
not listed: [8] | [9] | [10]
inactive: all other assays above

O=C(Nc1ccccc1)c1cc([N+](=O)[O-])ccc1Cl
inactive: [1] | [2] | [3] | [5] | [6] | [8]

O=C(O)c1ccccc1[N+](=O)[O-]
not listed: [4] | [5] | [8]
inactive: all other assays above

O=C(O)c1ccccc1-n1cc(C(=O)O)c(=O)c2cc(Nc3c(F)cc(F)cc3Cl)c(Cl)cc21
not listed: [9]
inactive: all other assays above

Nc1ccc(-c2ccc(F)cc2)cc1
not listed: [5] | [9] | [10]
inactive: all other assays above

O=C(c1ccco1)N1CCNCC1
not listed: [7] | [9] | [10]
inactive: all other assays above

CC(C(=O)O)c1ccc(/C=C2\CCCCC2=O)cc1 (stereo not given)
inactive: [1] | [2] | [3] | [9] | [5] | [7]

O=C(O)c1ccc2c(c1)nc(C(=O)NC1CCN(C3CC3)CC1)n2Cc1cc(-c2ccc(Cl)s2)on1
inactive: [1] | [2] | [3] | [4] | [6] | [8]

CC(C)(O)C(=O)O
not listed: [4] | [6] | [9]
inactive: all other assays above

C[Si](C)(C)O[Si](C)(C)O[Si](C)(C)C
not listed: [4] | [6] | [8]
inactive: all other assays above

COC(=O)/C=C/C(C)=C\C=C\C(C)=C\C=C\C=C(C)\C=C\C=C(C)\C=C\C(=O)O
not listed: [9]
inactive: all other assays above

Cc1nc(C)c(C)nc1C
not listed: [4] | [6] | [8]
inactive: all other assays above

CC(C)(C)c1ccc(CCC=O)cc1
not listed: [5] | [9] | [10]
inactive: all other assays above

Cc1cc(C)n(CO)n1
not listed: [8] | [9] | [10]
inactive: all other assays above

CCN(CC)CC(=O)OCC(=O)[C@@]1(O)CC[C@H]2[C@@H]3CCC4=CC(=O)CC[C@]4(C)[C@H]3[C@@H](O)C[C@@]21C
inactive: [1] | [2] | [3] | [5] | [8] | [7]
